# Screening data as filed in PubChem BioAssay.
# This excerpt belongs to a sample that is enriched for hits.
# KDM5B inhibitor – KDM5B demethylase inhibition | Q9UGL1 | KDM5B demethylase, FDH-coupled NADH fluorescence (FDH is formaldehyde dehydrogenase) | Potency, µM (highest dose often 57.7 µM), usual class: inhibitors | 220,000 compounds, 2.6% hits | AID 1347165; active = well fitted inhibition curve with a large enough effect; also: nearly all actives have a fitted effect of over 70% in size
# Target sequence (Q9UGL1 whole entry, looked up): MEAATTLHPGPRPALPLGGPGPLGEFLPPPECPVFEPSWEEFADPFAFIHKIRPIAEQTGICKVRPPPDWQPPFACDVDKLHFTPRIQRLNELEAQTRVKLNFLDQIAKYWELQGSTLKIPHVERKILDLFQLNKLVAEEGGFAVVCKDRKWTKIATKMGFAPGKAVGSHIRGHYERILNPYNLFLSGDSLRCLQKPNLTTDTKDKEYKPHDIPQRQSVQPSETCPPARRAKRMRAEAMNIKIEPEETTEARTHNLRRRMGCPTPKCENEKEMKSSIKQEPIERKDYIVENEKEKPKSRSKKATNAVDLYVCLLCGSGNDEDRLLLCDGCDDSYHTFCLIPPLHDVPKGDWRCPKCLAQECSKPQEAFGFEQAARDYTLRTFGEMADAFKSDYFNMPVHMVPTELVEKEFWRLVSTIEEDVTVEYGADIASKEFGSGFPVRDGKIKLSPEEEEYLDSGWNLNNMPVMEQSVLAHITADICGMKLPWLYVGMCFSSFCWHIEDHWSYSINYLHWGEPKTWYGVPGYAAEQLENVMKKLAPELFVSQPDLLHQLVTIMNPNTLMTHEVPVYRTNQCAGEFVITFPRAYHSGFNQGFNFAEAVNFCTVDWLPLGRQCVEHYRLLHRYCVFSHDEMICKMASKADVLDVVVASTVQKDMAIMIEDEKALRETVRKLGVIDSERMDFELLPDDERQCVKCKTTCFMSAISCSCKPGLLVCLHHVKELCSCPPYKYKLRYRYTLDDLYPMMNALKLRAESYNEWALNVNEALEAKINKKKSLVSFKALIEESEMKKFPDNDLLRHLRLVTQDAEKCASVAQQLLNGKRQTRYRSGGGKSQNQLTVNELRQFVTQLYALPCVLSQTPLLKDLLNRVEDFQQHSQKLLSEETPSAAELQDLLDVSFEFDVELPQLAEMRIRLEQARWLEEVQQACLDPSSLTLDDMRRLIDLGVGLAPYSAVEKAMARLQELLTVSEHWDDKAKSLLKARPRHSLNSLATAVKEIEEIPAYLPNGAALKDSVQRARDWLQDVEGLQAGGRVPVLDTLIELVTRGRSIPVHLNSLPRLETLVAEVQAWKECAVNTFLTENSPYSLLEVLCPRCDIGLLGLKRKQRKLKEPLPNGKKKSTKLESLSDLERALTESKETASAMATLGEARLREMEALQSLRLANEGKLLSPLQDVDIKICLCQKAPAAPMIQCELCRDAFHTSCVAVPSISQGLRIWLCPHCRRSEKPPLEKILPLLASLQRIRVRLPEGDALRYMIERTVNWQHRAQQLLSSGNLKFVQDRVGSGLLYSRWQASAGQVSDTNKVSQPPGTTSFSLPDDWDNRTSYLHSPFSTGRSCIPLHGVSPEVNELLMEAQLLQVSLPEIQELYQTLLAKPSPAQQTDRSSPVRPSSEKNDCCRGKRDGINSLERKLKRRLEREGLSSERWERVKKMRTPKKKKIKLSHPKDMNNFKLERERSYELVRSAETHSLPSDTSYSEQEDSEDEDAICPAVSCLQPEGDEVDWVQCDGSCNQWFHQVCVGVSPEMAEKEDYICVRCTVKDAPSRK
#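 qHTS format, multiple compound concentrations. Buffer 50 mM HEPES pH 7.5/0.01% Tween-20; 200 nM KDM5BΔAP final; 10 min compound preincubation; substrate-mix levels 12.5 µM peptide, 25 µM α-KG, 0.25 mM NAD⁺; 30 min RT; ΔRFU.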
# Numbers stand for hits; n = inactive.
SMILES,KDM5B inhibitor
CCN1CCN(CC(O)COc2cccc(CNC3(c4ccccc4)CC3)c2)CC1 (stereo not given),n
CC1(C(=O)NC2CCOCC2)COCc2cnc(Nc3ccccc3)nc21 (stereo not given),n
COc1ccc(-c2cc(N3CCCC(NC(=O)c4cccc(N(C)C)c4)C3)n[nH]2)cc1 (stereo not given),28µM
CCCCNC(=O)c1ccc2c(c1)ncn2-c1cc(OC)ccc1OC,n
O=C(Nc1ccc(Br)cc1F)c1ccc(-c2ccccc2)cc1,n
O=C(NCc1ccc2c(c1)OCO2)c1nc(-c2cccc(C(F)(F)F)c2)c2ccccn12,11µM
CCCn1nc(C)cc1-c1nn2c(-c3cccc(F)c3)nnc2s1,n
COCCN1Cc2nc(Nc3ccccc3F)ccc2OCC1=O,n
CCCCCC1CCC(c2ccc(-c3ccc(SC(F)F)cc3)cc2)CC1 (stereo not given),n
CC(C)OCCCNC(=O)Cn1ccc2c(Cl)cccc21,n
O=C(CSc1ccc(Cl)cc1)Nc1cc(Cl)ccc1N1CCOCC1,n
Cc1ccc2oc(C(=O)NCCCOCC3CC3)cc(=O)c2c1,n
CCOc1ccccc1Oc1coc2cc(OCc3ccccc3)ccc2c1=O,n
Cc1ccccc1C(=O)Nc1ccnn1C1CCN(Cc2cccnc2)CC1,n
O=C(CCS(=O)(=O)c1ccc2c(c1)CCN2C(=O)C1CC1)NCc1ccc(F)cc1,n
CCN(c1ccc(NS(=O)(=O)c2ccc(C)c(C)c2)cc1)C(C)C,n
O=C(Nc1ccccc1Cl)c1nn(Cc2ccccc2)c(=O)c2ccccc12,n
O=C(NCc1cccs1)c1cc(-c2cccnc2)nc2ccc(Br)cc12,n
O=C(c1ccccc1)N1CCN(C(=O)c2ccc3c(c2)OCO3)CC1,n
COc1cc2ncnc(NCc3ccc4c(c3)OCO4)c2cc1OC,n
CN1CCC(NC(=O)c2ccc3c(c2)N(S(=O)(=O)c2ccccc2F)CC3)CC1,n
NC(=O)C1CCN(c2cc(-c3noc([C@@H]4CCCN4Cc4ccncc4)n3)ccn2)CC1,32µM
O=[S+]1([O-])NC2(CCN(Cc3ccoc3)CC2)COc2ccccc21,n
CC(C)(C)c1cc(CCC(=O)NC2CC2)cc(C(C)(C)C)c1O,n
O=C1Nc2ccccc2OCC12CCN(Cc1cccs1)CC2,n
SMILES,KDM5B inhibitor
COc1ccc(C(=O)N2CCN(c3nc4c(OC)cccc4s3)CC2)cc1OC,n
CCCCCCCC(=O)Nc1ccc(C(=O)N/N=C/c2cccc(Br)c2)cc1,n
Cc1noc(-c2cn(C3CCCN(C(=O)c4cccc(F)c4)C3)nn2)n1 (stereo not given),n
CC(C)c1ccccc1NC(=O)CSc1ncnc2ccccc12,n
Cc1cccc2nc(C(=O)N3CCC(=O)N(CC4CC4)C(C(C)C)C3)cn12 (stereo not given),n
C[C@@H]1CN(C(=O)c2ccc3c(c2)NC(C)(CNc2ccccc2)CO3)C[C@H](C)O1 (stereo not given in full),n
CCN(CC)C(=O)c1cc2c(s1)CCC(C(=O)N1CCN(c3ccccc3)CC1)C2 (stereo not given),n
O=C(c1ccc2cc[nH]c2c1)N1CCC2(CC1)N=C(c1cccc(Br)c1)NO2,28µM
Cc1cc(C)n2nc(C(=O)N3CCCC4(CNC(=O)O4)C3)cc2n1 (stereo not given),25µM
Cc1cc(C(F)(F)F)nc(SCC(=O)c2ccccc2)n1,n
CCOCCCNCc1cccc(Cl)c1,n
Fc1ccc(Nc2nc(NC3CCCC3)nc3c2cnn3-c2ccccc2)cc1,n
CCOCC1(C)COc2ccc(C(=O)N(C)Cc3ccccc3)cc2N1 (stereo not given),n
O=C(N[C@H]1C[C@H]2C(=O)Nc3ccc(-c4cccs4)cc3C(=O)N2C1)c1ccccc1,32µM
COc1ccc(Cl)cc1C(=O)NCc1nnc2ccc(-c3ccc(C)c(C)c3)nn12,32µM
O=C(NCC(c1ccccc1)c1c[nH]c2ccccc12)c1ccccn1 (stereo not given),n
CCc1ccc(CCC(=O)NCc2ccncc2)cc1,n
c1cc(-c2nnc3n2CCN(Cc2ccsc2)C3)ccn1,n
COc1ccc(-c2cc3c(=O)n(CCNC(=O)c4c(F)cccc4F)ccn3n2)cc1,22µM
O=C(NCc1nnc2n1C(C(=O)NCc1ccc(F)cc1)CC2)c1cccnc1 (stereo not given),n
COc1ccc(C2=NS(=O)(=O)N(C)C(C(=O)NC(C)C)=C2)cc1OC,n
Cc1ccc(CCC(=O)NCc2ccccn2)cc1,n
COc1ccc(C(=O)N2CCN(c3nnc4ccccn34)CC2)cc1OC,25µM
COc1cc(SC)ccc1C(=O)N[C@H]1CCN2C(=O)N(c3ccc(C)cc3)C(=O)[C@@H]2C1,n
CCc1nn2c(=O)cc(CNc3cccc(C(=O)NCC(F)(F)F)c3)nc2s1,n
SMILES,KDM5B inhibitor
Cc1cc(C(C)(C)C)cc(C)c1CCNC(=O)c1n[nH]c(=O)c2ccccc12,n
O=C(NCCc1noc(-c2cccnc2)n1)C1(c2ccccc2)CC1,n
NC(=O)C1CCN(C(=O)CCc2ncc(-c3ccc(F)cc3)o2)CC1,n
Cc1ccc(-n2nnc(C(=O)Nc3nccs3)c2C(C)C)cc1,n
O=c1c2nc(-c3cccnc3)ccc2ncn1Cc1ccccc1,n
CN(C)C(=O)c1ccnc(-c2nnc3ccc(N(C)Cc4ccccc4)nn23)c1,n
c1ccc(CCNc2ncncc2-c2nc(-c3ccccc3)no2)cc1,35µM
CC(C)N(Cc1cccc(Cl)c1)S(=O)(=O)c1cnn(C)c1,n
O=C(N[C@H]1CCN2C(=O)c3ccc(Cl)cc3NC(=O)[C@H]12)c1cccc(F)c1,n
CCCNC(=O)N1CCC(Oc2ncccc2C(=O)N(C)C)C1 (stereo not given),n
Cc1ccc(S(=O)(=O)N2CCN(CCNC(=O)c3ccccc3)CC2)cc1,n
Cc1ccc(-c2csc(C3=C(O)CN(NC(=O)c4ccc(Br)cc4)C3=N)n2)cc1,n
COc1cccc([S+](=O)([O-])N2CCC3(COc4ccccc4C(=O)N3)C2)c1 (stereo not given),32µM
O=C(c1cc(F)c(F)c(F)c1F)N(C1CCCCC1)C1CCCCC1,n
Cn1ccc(NC(=O)c2ccc3c(c2)NC(C)(CCCCc2ccccc2)CO3)n1 (stereo not given),32µM
Cc1ccc(-c2cc(C(=O)N3CCC(Cc4nncn4CC4CC4)CC3)c3ccccc3n2)cc1C,22µM
Cc1csc(CNC(=O)/C=C/c2cccnc2)n1,n
O=[S+]([O-])(NC1CCN(c2nc3ncccc3o2)CC1)c1cccs1,22µM
COc1ccc(Cl)cc1NC(=O)Cn1c(=O)cc(C(=O)N2CCCC2)c2ccccc21,n
COc1ccc(Cl)cc1-c1ccc2c(c1)C(=O)N1CCN(C(=O)c3cnccn3)C[C@H]1C(=O)N2,n
Cc1nc(-c2ccccc2)n(CC(=O)Nc2cc(C(F)(F)F)ccc2Cl)c(=O)c1CCO,n
Cc1ccc(-c2nocc2CCC(=O)NCc2ccc(Cl)cc2)cc1,n
CCn1nc(C(=O)Nc2nc3c(s2)CC(C)CC3)c2ccccc2c1=O (stereo not given),n
CC(=O)N=c1c(C#N)cc2c(=O)n3cccc(C)c3nc2n1CCCOC(C)C,n
CC1(C(=O)NC2COC2)CN(Cc2ccccc2)Cc2ccc(Nc3ccccc3)nc21 (stereo not given),35µM
O=C1OC2(CCN(C(=O)c3ccco3)CC2)CN1CCOc1ccccc1,n
Cn1cc(-c2cc(=O)c3ccnc(-c4cccc5[nH]ccc45)c3o2)cn1,n
O=C(Nc1nccs1)C1CC(=O)N(c2n[nH]c3cccc(F)c23)C1 (stereo not given),n
CC1Cc2cc(-c3ccnc4ncnn34)ccc2O1 (stereo not given),28µM
CC(=O)Nc1ccc(NC(=O)CSc2nc(C)c(C)o2)cc1,n
